Data taken from PMC10163288.
Not all results are given here. No count for the full screen is at hand.

B1: il2ra_site1_3nfp_sap_6_mot_HHH_b2_06502_000000163_0001_42_55_H_._HEEHE_0113_0001_0000200018_0000001_0_0001 (protein)
chain: SSSSSNDEAWRLLREAYEEFKKAKSREEMRELLEEAERLARELGDERLLRDIEKWLEQMKSSSSS
B2: il2ra_site2_2erj_sap_24_mot_HHH_b1_07975_000000000_0001_41_57_H_._HHH_b1_08466_af2_0001_0000800020_0000001_0_0001_af2pred_0001_af2pred (protein)
chain: SSSSSEEEEELKEFIEELVREFGLSEEVQKELEEIARFALEQGIDEEDIKKWLKLFAEETSSSSS
B3: il2ra_site2_3nfp_normal_mot_HHH_b1_01086_af2_000000264_0001_39_53_H_._a6da1dbab15e72488587f943ddaf1f3f_0001_1_af2_0001_0000500054_0000001_0 (protein)
chain: DREELLERIVREKDPRVEELLEEIKEAKERNDEELLEKLAKRLALIAFELGDPEVFALAADLQSI
B4: il2ra_site2_3nfp_normal_mot_HHH_b1_08498_000000146_0001_21_37_H_._HHH_b1_08008_0001_0000100001_0000001_0 (protein)
chain: SSSSDEEHLEAATRLIRAAAWALNDPELERRAEELLEEIKEHGDPELKQELAELTHEAFELSSSS
B5: il2ra_site2_2erj_normal_mot_HHH_b1_05749_af2_000000086_0001_23_39_H_._HHH_b2_01918_0001_0000200007_0000001_0 (protein)
chain: SSSSDELEEEVEELLEEVRRAYEEGDLEEAYRLAVRVFALAAENNDPELQRAVTRLLEELSSSSS
B6: il2ra_site1_3nfp_sap_17_mot_0eddeacbb14b769e73e254714f31e2f9_0001_af2_000000052_0001_37_51_H_._7093d3a5e4329be201a559e39cb9bd18_0001_0001_0000800048_0000001_0_0 … (protein)
chain: SSSDEAKELAEEAIEELERLIKEGDVRAVAETIRRIAKELLELNDPEALELLQREVRKLLRSSSS
B7: il2ra_site1_2b5i_sap_17_mot_2cbe48e66a1f39b3fed734b245ab0a04_0001_000000015_0001_17_31_H_._HHH_b1_01921_0001_0000600034_0000001_0_0001_af2pred_dldesign_0_af2pre … (protein)
chain: SSSSSDVKEVLELFEEANKLFQAGKPEEAKEVLEKALEKAKALGAEAHIRIIESALEQLESSSSS
B8: il2ra_site1_3nfp_sap_12_mot_HHH_b1_07180_af2_000000260_0001_1_19_H_._HHH_b2_06317_af2_0001_0000500010_0000001_0_0001_af2pred_0001_af2pred_1 (protein)
chain: SDEELIKKLVRIAVEQNSPRLLRKILRDFERYTGDPEEAERILEELIEEVLGDPEEARRLVEEAK
B9: il2ra_site1_1z92_normal_mot_c9a8daa1dfea21d1414aecde54be4f54_0001_1_af2_000000024_0001_32_46_H_._0e4f66a3c4b070984708d3e1d5382b02_0001_1_af2_0001_0000100008_000 … (protein)
chain: NVAERLFEQAEELGVPPRAVVLALVSAVHAEDPRLREEAEELLERVRRGELPPEEAVRLLAELLE
B10: il2ra_site1_3nfp_sap_9_mot_HHH_b1_03716_af2_000000235_0001_20_37_H_._HHH_b1_05438_0001_0000400011_0000001_0_0001_af2pred_0001_af2pred_1 (protein)
chain: SSSSTELKELLKIVQRLFEEFNLSEEQAQELLQLAEELAKEGVSLEEIEELLRELAERLSSSSSS
B11: il2ra_site2_3nfp_sap_18_mot_11405e7faed88c9d08fdae67291e590b_0001_1_000000110_0001_14_30_H_._HHH_b2_00163_af2_0001_0000300012_0000001_0_0001 (protein)
chain: SSSSDKHERYLRAALELIERAIREGDHEIARRMLETVKSAAEDNNDEEIEELVEELEELLRSSSS
B12: il2ra_site2_2erj_normal_mot_HHH_b1_03609_af2_000000077_0001_42_55_H_._HHH_b2_01692_0001_0000500006_0000001_0 (protein)
chain: SSSSSEVEEEVREILEEAKHIEDPEEREKVLSKAAELAFENNDFEAWSLVSEVFRELAESSSSSS
B13: il2ra_site2_2erj_normal_mot_6bd1339e93f6fdda22195c76da45ec5d_0001_000000136_0001_37_51_H_._HHH_b2_06260_0001_0000100003_0000001_0_af2pred_0001_af2pred (protein)
chain: SSSSSEDEERVEELLEQAEEAAKRDPEKALHLLFEAMEIALKSDNEELLKLVLEVSHRIAESSSS
B14: il2ra_site2_2erj_normal_mot_HHH_b1_05749_af2_000000010_0001_23_39_H_._HHH_b1_07967_0001_0001100051_0000001_1 (protein)
chain: SSSSDWLEELYRLAVELLRLSSRRDEEEFERVYREIERLVEEFNNESAREILEHIRRLFEGSSSS
B15: il2ra_site1_2b5i_normal_mot_2cbe48e66a1f39b3fed734b245ab0a04_0001_000000015_0001_17_31_H_._HHH_b2_00019_0001_0000500012_0000001_0_af2pred_dldesign_0_af2pred (protein)
chain: SSSSSSDAEAEVERLLEEARKVNPEEAEKLLFKALVVAWAAKDPALVARVEAEAKRLLSSSSSSS
B16: il2ra_site2_3nfp_sap_25_mot_HHH_b2_07498_000000293_0001_1_14_H_._HHH_b1_01574_0001_0000100004_0000001_0_0001_af2pred_0001_1_af2pred_swapped (protein)
chain: SSSSSDEELLEEAKRLLEEGNLEEAFRVLAEAASEAIELGDEELAHEIAALAIEVAEKLGSSSSS
B17: il2ra_site1_1z92_sap_9_mot_HHH_b1_04604_af2_000000029_0001_42_56_H_._3020bb65e3c0c4c1750efda2a61ed53f_0001_1_af2_0001_0000300015_0000001_0_0001 (protein)
chain: SEEYLEEQLRRKLELGNIEDAARALFKFIAAAAGDPEQAEEFLEELLKRAGVPPEVIEKILEEAK
B18: il2ra_site1_2b5i_normal_mot_HHH_b2_00231_000000175_0001_20_36_H_._HHH_b2_07547_0001_0000100002_0000001_0_af2pred_0001_af2pred (protein)
chain: SSSSDVWELYLRASRLFLRGNPEEAERLLEEAIELAERLGDPEIAKQLEEMLRHVRRSLSSSSSS
B19: il2ra_site2_3nfp_sap_20_mot_ce0e691d864d74cc0dee145e42b7b696_0001_1_af2_000000051_0001_34_49_H_._HHH_b1_03816_af2_0001_0000500031_0000001_0_0001 (protein)
chain: SSSSSDEEKLEEARELYEEGNPEEARKILLHLVSEAEEKGDRELLFRIMALANEVAAALISSSSS
B20: il2ra_site2_3nfp_normal_mot_HHH_b1_05918_af2_000000127_0001_23_40_H_._HHH_b1_07797_0001_0000400047_0000001_0 (protein)
chain: SSSSSEAEEYLRAALLLAELALREGDEENARRSLELAIQLAEHKGNPELLEELEELLEEINSSSS
B21: il2ra_site1_3nfp_sap_8_mot_119b7766384adbe86006a62bce89dba1_0001_af2_000000092_0001_18_32_H_._HHH_b2_02632_0001_0000300007_0000001_0_0001 (protein)
chain: SSSSDARELLFEAAEILDELAERGDHEELKRFAEEVIEELEELGNRQAARMIRWLVERALSSSSS
B22: il2ra_site2_3nfp_sap_22_mot_HHH_b2_08245_000000023_0001_41_55_H_._HHH_b2_07283_0001_0000300027_0000001_0_0001 (protein)
chain: SSSSDVEERIEELLKEIEELLEKGDPEEAERLLLEVALLAWETGDFEAFAAVTRLLERVQSSSSS
B23: il2ra_site1_2b5i_sap_18_mot_89dc1dc23437faef961419e82e151d9c_0001_af2_000000202_0001_15_32_H_._9f08b0091ee0dae2b2d48aa630d4ec63_0001_1_0001_0000400022_0000001_0 … (protein)
chain: SSSSSIEELLEAMLELAEELIENGNPEEARAILLLARRAARAHGNPEYVKELERLLRELLSSSSS
B24: il2ra_site2_3nfp_normal_mot_HHH_b1_05158_000000192_0001_1_17_H_._HHH_b1_05195_0001_0000600013_0000001_0_af2pred_0001_af2pred (protein)
chain: SSSSSSDSELTFLLILLEALLEEVDDPEIRELLEEALEELREKKDPEIARKVLKEASEYLSSSSS

target: il2ra, P01589; experiment: yeast display titration
Sequence (P01589 whole entry): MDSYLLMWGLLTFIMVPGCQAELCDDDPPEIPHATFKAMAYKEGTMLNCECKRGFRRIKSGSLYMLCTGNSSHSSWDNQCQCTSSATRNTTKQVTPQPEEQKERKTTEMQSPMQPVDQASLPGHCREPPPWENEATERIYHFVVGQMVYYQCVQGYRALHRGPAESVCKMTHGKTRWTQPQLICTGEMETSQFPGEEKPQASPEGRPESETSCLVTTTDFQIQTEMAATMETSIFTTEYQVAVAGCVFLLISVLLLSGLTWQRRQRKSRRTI

Apparent Kd, inactive:
B1 no binding seen
B2 no binding seen
B3 no binding seen
B4 no binding seen
B5 no binding seen
B6 no binding seen
B7 no binding seen
B8 no binding seen
B9 no binding seen
B10 no binding seen
B11 no binding seen
B12 no binding seen
B13 no binding seen
B14 no binding seen
B15 no binding seen
B16 no binding seen
B17 no binding seen
B18 no binding seen
B19 no binding seen
B20 no binding seen
B21 no binding seen
B22 no binding seen
B23 no binding seen
B24 no binding seen
